# PPC-1+TRAIL kill: kills PPC-1 cancer cells in the presence of TRAIL; PPC-1 cells + TRAIL, ATPLite viability luminescence; cell killing (% activity), % at 4 µM or 5 µM; 220,000 tested, 0.41% active; AID 1443;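 active means cell killing above 50% in the first pass at 4 µM, then a duplicate retest at 5 µM averaging 50% or more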;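 further: plate controls were cells with TRAIL plus DMSO for no effect and medium-only wells lacking cells for full effect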
# CF NFkB block: blocks PAF-induced NF-kB reporter in cystic fibrosis cells; KKLEB NF-kB-GFP reporter, GFP fluorescence overnight; inhibition, % at 5 µM; 360,000 tested, 0.86% active; AID 588850;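 active means at least 50% inhibition at 5 µM, scaled per plate between neutral and stimulator controls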;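 further: PAF is a Pseudomonas aeruginosa culture filtrate used as stimulus; plate controls were PAF-stimulated DMSO wells for no effect and unstimulated DMSO wells for full effect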
# HIF-2a inh: HIF-2a inhibition. AID 624352. inhibition, % at 18.8 µM. 786-0 RCC cells HIF-2a reporter, luciferase luminescence, overnight. 360,000 tested, 0.72% active;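 active means inhibition of the luminescence signal of 40% or more relative to plate controls, in a single-dose primary screen at 18.75 µM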
# TRAIL sens C8: sensitizes caspase-8 expressing cells to TRAIL | NB7+C8 cells + TRAIL, ATPlite viability luminescence | inhibition (viability loss, TRAIL sensitization), % at 10 µM | 360,000 tested, 1% active | AID 624354;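 active means compounds causing at least 50% loss of cell viability in the single-dose screen, relative to plate controls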
# Peg3 promoter: Peg3 promoter activity inhibition. HeLa PEG-Prom luciferase reporter, luminescence, overnight. inhibition, % at 20 µM. 360,000 tested, 1.7% active. AID 588405;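 active means inhibition of at least 50% at 20 µM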
# KKLEB tox: CF airway cell cytotoxicity counter-screen; 360,000 tested, 0.36% active; KKLEB CF airway cells viability, ATPlite luminescence, overnight; stronger effect = lower value; cells stimulated with P. aeruginosa culture filtrate; activity change (cytotoxicity), % at 5 µM;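 active means corrected activity change at or below -50% at 5 µM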
# Active calls of the source: *; . = no result shown. Most compounds without a hit are left out; they make up all but 3.1% or so of the library.
SMILES,PPC-1+TRAIL kill,CF NFkB block,HIF-2a inh,TRAIL sens C8,Peg3 promoter,KKLEB tox
CN(C)c1ccc(/C=C/c2nc3ccccc3c(=O)[nH]2)cc1,.,-16,-87,91*,21,-77*
N#Cc1cc(C(=O)c2cc(Cl)ccc2O)cn(-c2ccccc2)c1=O,11,9,5,4,14,-7
O=C(Nc1cccc(O)c1)c1noc2c1CCc1ccccc1-2,7,5,-165,71*,-150,-44
Cn1c(N)c(C(=O)COC(=O)COc2ccc(Cl)cc2Cl)c(=O)n(C)c1=O,.,-9,10,-11,-1,2
O=C1C=CC(=O)c2c(O)c(N3CCN(CCO)CC3)c(Cl)c(O)c21,.,-23,90*,90*,102*,15
O=C(O)c1ccccc1-c1ccccc1C(=O)Nc1ccc2c(c1)CCC2,.,4,27,10,17,-1
OCCOCCN1CCN(C2=Nc3ccccc3Sc3ccccc32)CC1,24,34,-17,1,-15,-1
Cn1cc(-c2ccc3c(c2)OCO3)c2ccccc21,.,10,-164,1,-214,-4
Cc1ccccc1Cn1nnc2c1C(=O)c1ccccc1C2=O,.,39,-31,52*,2,0
CCC(=O)Nc1ccccc1Sc1ncnc2scc(-c3ccccc3)c12,25,-4,25,-7,18,-8
O=[N+]([O-])c1ccc2[nH]cc(S(=O)(=O)N3CCN(c4cccc(Cl)c4)CC3)c2c1,.,13,7,16,60*,1
CC(C)(C)NC(=O)C(c1ccncc1)n1c(-c2ccc(C(F)(F)F)cc2)nc2ccccc21 (stereo not drawn),.,.,-211,79*,.,.
CCOCCCN(C(=O)CCC(=O)Nc1cc(C)on1)C(C(=O)NC(C)(C)C)c1ccccc1Cl (stereo not drawn),.,-9,-4,-21,3,-10
CCc1nc2c(OCCn3cccc3)cccn2c1N(C)C(=O)c1ccccc1F,.,-9,5,-14,6,1
O=C(N/N=C/c1ccc([N+](=O)[O-])o1)c1cc(-c2ccncc2)nc2ccccc12,6,26,-16,23,19,-22
COc1ccccc1N1CCN(C(=O)CCCn2c(=S)[nH]c3ccccc3c2=O)CC1,.,-11,8,26,68*,0
COc1ccc(C(=O)/C=C/c2ccc(N3CCCCC3)c([N+](=O)[O-])c2)c(OC)c1,6,-8,41*,17,39,4
COc1ccc(CCNC(=O)c2cc3c(=O)n4ccccc4nc3n(Cc3ccco3)c2=N)cc1OC,.,-5,-41,29,73*,6
Cc1ccc2c(c1)[C@H]1[C@H](CO2)[C@H](c2ccccc2)[C@]2(C)C(=O)Nc3cc(F)ccc3C(=O)N12,.,26,16,28,68*,-27
CC(C)C(NC(=O)c1ccc(F)cc1)C(=O)NC1(C)CCS(=O)(=O)C1 (stereo not drawn),.,-10,7,5,-8,-8
O=C(Nc1ccc(N2CCN(C(=O)c3ccc(Cl)cc3)CC2)cc1)c1ccc2c(c1)OCCO2,28,-7,-13,32,23,14
O=C(Nc1nnc(-c2ccco2)s1)c1ccccc1,13,-10,-48,29,-61,-2
Cc1ccc(NC(=O)N2CCOCC2)cc1NC(=O)N1CCOCC1,.,-4,16,-10,7,7
CN(C)CCCN=c1cc(-c2ccccc2)oc2ccc(Cl)cc12,4,-20,-251,3,100*,-4
CN(C)c1ccc2c(=O)cc[nH]c2c1,.,20,-6,-5,-4,2

# Source: PubChem BioAssay (Sanford-Burnham Center for Chemical Genomics)
